# The supplement of paper PMC8728848
# This is one part of a sample in which the strongest signals are shown more often than they occur.
# B1: chitinase 3-like protein 2 (Homo sapiens) (protein)
# chain: YKLVCYFTQWSQDRQEPGKFTPENIDPFLCSHLIYSFASIENNKVIIKDKSEVMLYQTINSLKTKNPKLKILLSIGGYLFGSKGFHPMVDSSTSRLEFINSIILFLRNHNFDGLDVSWIYPDQKENTHFTVLIHELAEAFQKDFTKSTKERLLLTAGVSAGRQMIDNSYQVEKLAKDLDFINLLSFDFHGSWEKPLITGHNSPLSKGWQDRGPSSYYNVEYAVGYWIHKGMPSEKVVMGIPTYGHSFTLASAETTVGAPASGPGAAGPITESSGFLAYYEICQFLKGAKITRLQDQQVPYAVKGNQWVGYDDVKSMETKVQFLKNLNLGGAMIWSIDMDDFTGKSCNQGPYPLVQAVKRSLGSL
# B2: Cohesin-hMARCO (Homo sapiens) (protein)
# chain: LDDLDAVRIKVDTVNAKPGDTVRIPVRFSGIPSKGIANCDFVYSYDPNVLEIIEIEPGDIIVDPNPDKSFDTAVYPDRKIIVFLFAEDSGTGAYAITKDGVFATIVAKVKEGAPNGLSVIKFVEVGGFANNDLVEQKTQFFDGGANVGDTTEPATPTTPVTTPTTTDDLDAASVRIVGSSNRGRAEVYYSGTWGTICDDEWQNSDAIVFCRMLGYSKGRALYKVGAGTGQIWLDNVQCRGTESTLWSCTKNSWGHHDCSHEEDAGVECSVHHHHHH
# Legend:
# Assay in all cases: glycan array binding signal (z-score within array); higher = stronger binding
# Settings in all cases: glycan notation: IUPAC condensed, linker removed
# [1] = biological target: Fuc(a1-2)Gal(b1-3)GalNAc(b1-3)Gal
# Procedure, shortened: (§1)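 Negative Z-scores can be read as non-binding. The Z-score is calculated within each array and then averaged across arrays of one protein sequence at different concentrations or buffers and across linkers. Arrays, 3228 in all, were curated from the Consortium for Functional Glycomics database and kept only where the protein sequence was available.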
# [2] = biological target: Fuc(a1-2)Gal(b1-4)[Fuc(a1-3)]GalNAc(b1-3)Gal(b1-4)[Fuc(a1-3)]GlcNAc
# Procedure, shortened: as §1
# [3] = biological target: Fuc(a1-3)[GalNAc(b1-4)]Gal(b1-4)GlcNAc
# Procedure, shortened: as §1
# [4] = biological target: Gal(b1-3)[GlcNAc(b1-6)]GlcNAc
# Procedure, shortened: as §1
# [5] = biological target: Gal(b1-4)GlcNAc(b1-3)Gal(b1-4)[Fuc(a1-3)]GlcNAc(b1-3)Gal(b1-4)[Fuc(a1-3)]GlcNAc
# Procedure, shortened: as §1
# GalNAc(b1-4)GlcNAc = biological target: GalNAc(b1-4)GlcNAc
# Procedure, shortened: as §1
# [6] = biological target: GlcNAc(a1-3)Gal(b1-4)GlcNAc
# Procedure, shortened: as §1
# [7] = biological target: GlcNAc(b1-3)Gal(b1-3)GalNAc
# Procedure, shortened: as §1
# [8] = biological target: GlcNAc(b1-4)GlcNAc(b1-4)GlcNAc(b1-4)GlcNAc(b1-4)GlcNAc
# Procedure, shortened: as §1
# [9] = biological target: GlcNAc(b1-4)GlcNAc(b1-4)GlcNAc(b1-4)GlcNAc(b1-4)GlcNAc(b1-4)GlcNAc
# Procedure, shortened: as §1
# [10] = biological target: Neu5Ac(a2-3)Gal(b1-3)[Neu5Ac(a2-3)Gal(b1-4)]GlcNAc
# Procedure, shortened: as §1
# Neu5Ac(a2-3)Gal(b1-4)Glc = biological target: Neu5Ac(a2-3)Gal(b1-4)Glc
# Procedure, shortened: as §1
# [11] = biological target: Neu5Ac(a2-3)Gal(b1-4)GlcNAc(b1-3)Gal(b1-4)GlcNAc
# Procedure, shortened: as §1
# [12] = biological target: Neu5Ac(a2-3)Gal(b1-4)GlcNAc(b1-3)Gal(b1-4)GlcNAc(b1-3)Gal(b1-4)GlcNAc
# Procedure, shortened: as §1
# [13] = biological target: Neu5Ac(a2-8)Neu5Ac(a2-8)Neu5Ac(a2-8)Neu5Ac(a2-3)[GalNAc(b1-4)]Gal(b1-4)Glc
# Procedure, shortened: as §1
# [14] = biological target: Neu5Gc(a2-3)Gal(b1-4)GlcNAc
# Procedure, shortened: as §1
# Fuc(a1-2)Gal(b1-4)Glc = biological target: Fuc(a1-2)Gal(b1-4)Glc
# Procedure, shortened: as §1
# [15] = biological target: Fuc(a1-2)Gal(b1-4)GlcNAc(b1-2)Man(a1-3)[Fuc(a1-2)Gal(b1-4)GlcNAc(b1-2)Man(a1-6)]Man(b1-4)GlcNAc(b1-4)[Fuc(a1-6)]GlcNAc
# Procedure, shortened: as §1
# [16] = biological target: Fuc(a1-2)[Gal(a1-3)]Gal(b1-3)GalNAc(b1-3)Gal(a1-4)Gal(b1-4)Glc
# Procedure, shortened: as §1
# [17] = biological target: Fuc(a1-2)[Gal(a1-3)]Gal(b1-3)GlcNAc
# Procedure, shortened: as §1
# [18] = biological target: Fuc(a1-2)[Gal(a1-3)]Gal(b1-4)GlcNAc(b1-2)Man(a1-3)[Fuc(a1-2)[Gal(a1-3)]Gal(b1-4)GlcNAc(b1-2)Man(a1-6)]Man(b1-4)GlcNAc(b1-4)GlcNAc
# Procedure, shortened: as §1
# [19] = biological target: Fuc(a1-2)[Gal(a1-3)]Gal(b1-4)GlcNAc(b1-6)GalNAc
# Procedure, shortened: as §1
# Gal(a1-3)Gal(b1-3)GlcNAc = biological target: Gal(a1-3)Gal(b1-3)GlcNAc
# Procedure, shortened: as §1
# [20] = biological target: Gal(a1-3)Gal(b1-3)GlcNAc(b1-6)GalNAc
# Procedure, shortened: as §1
# [21] = biological target: Gal(a1-3)Gal(b1-4)GlcNAc(b1-3)GalNAc
# Procedure, shortened: as §1
# Gal(a1-4)GlcNAc = biological target: Gal(a1-4)GlcNAc
# Procedure, shortened: as §1
# Gal(b1-3)Gal = biological target: Gal(b1-3)Gal
# Procedure, shortened: as §1
# Gal(b1-3)Gal(b1-4)GlcNAc = biological target: Gal(b1-3)Gal(b1-4)GlcNAc
# Procedure, shortened: as §1
# [22] = biological target: Gal(b1-3)GlcNAc(a1-6)Gal(b1-4)GlcNAc
# Procedure, shortened: as §1
# Gal(b1-3)GlcNAc(b1-2)Man = biological target: Gal(b1-3)GlcNAc(b1-2)Man
# Procedure, shortened: as §1
# [23] = biological target: Gal(b1-3)GlcNAc(b1-3)Gal(b1-3)GlcNAc
# Procedure, shortened: as §1
# [24] = biological target: Gal(b1-3)GlcNAc(b1-6)GalNAc
# Procedure, shortened: as §1
# [25] = biological target: Gal(b1-3)[Fuc(a1-4)]GlcNAc(b1-3)Gal(b1-3)[Fuc(a1-4)]GlcNAc
# Procedure, shortened: as §1
# Gal(b1-4)Glc6S = biological target: Gal(b1-4)Glc6S
# Procedure, shortened: as §1
# [26] = biological target: Gal(b1-4)GlcNAc(a1-6)Gal(b1-4)GlcNAc
# Procedure, shortened: as §1
# Gal(b1-4)GlcNAc(b1-2)Man = biological target: Gal(b1-4)GlcNAc(b1-2)Man
# Procedure, shortened: as §1
# [27] = biological target: Gal(b1-4)GlcNAc(b1-3)Gal(b1-3)GlcNAc
# Procedure, shortened: as §1
# [28] = biological target: Gal(b1-4)GlcNAc(b1-3)Gal(b1-4)GlcNAc(b1-3)Gal(b1-4)GlcNAc(b1-2)Man(a1-3)[Gal(b1-4)GlcNAc(b1-3)Gal(b1-4)GlcNAc(b1-3)Gal(b1-4)GlcNAc(b1-2)Man(a1-6)]Man(b1-4)GlcNAc(b1-4)GlcNAc
# Procedure, shortened: as §1
# [29] = biological target: Gal(b1-4)GlcNAc(b1-6)GalNAc
# Procedure, shortened: as §1
# Gal3S(b1-3)GalNAc = biological target: Gal3S(b1-3)GalNAc
# Procedure, shortened: as §1
# Gal3S(b1-4)Glc = biological target: Gal3S(b1-4)Glc
# Procedure, shortened: as §1
# [30] = biological target: Gal3S(b1-4)[Fuc(a1-3)]GlcNAc
# Procedure, shortened: as §1
# [31] = biological target: Gal3S(b1-4)[Fuc(a1-3)]GlcNAc6S
# Procedure, shortened: as §1
# Gal4S(b1-4)GlcNAc = biological target: Gal4S(b1-4)GlcNAc
# Procedure, shortened: as §1
# Gal6S(b1-4)GlcNAc = biological target: Gal6S(b1-4)GlcNAc
# Procedure, shortened: as §1
binder,measurement,setting,value
B1,glycan array binding signal (z-score),[1],-0.164
same,glycan array binding signal (z-score),[2],-0.22
same,glycan array binding signal (z-score),[3],-0.196
same,glycan array binding signal (z-score),[4],-0.209
same,glycan array binding signal (z-score),[5],-0.183
same,glycan array binding signal (z-score),GalNAc(b1-4)GlcNAc,2.63
same,glycan array binding signal (z-score),[6],-0.271
same,glycan array binding signal (z-score),[7],-0.22
same,glycan array binding signal (z-score),[8],7.67
same,glycan array binding signal (z-score),[9],9.06
same,glycan array binding signal (z-score),[10],-0.116
same,glycan array binding signal (z-score),Neu5Ac(a2-3)Gal(b1-4)Glc,-0.233
same,glycan array binding signal (z-score),[11],-0.269
same,glycan array binding signal (z-score),[12],-0.127
same,glycan array binding signal (z-score),[13],1.51
same,glycan array binding signal (z-score),[14],0.093
B2,glycan array binding signal (z-score),[1],3.9
same,glycan array binding signal (z-score),Fuc(a1-2)Gal(b1-4)Glc,0.78
same,glycan array binding signal (z-score),[15],-0.156
same,glycan array binding signal (z-score),[16],-0.528
same,glycan array binding signal (z-score),[17],2.72
same,glycan array binding signal (z-score),[18],-0.358
same,glycan array binding signal (z-score),[19],-0.528
same,glycan array binding signal (z-score),Gal(a1-3)Gal(b1-3)GlcNAc,11.2
same,glycan array binding signal (z-score),[20],2.88
same,glycan array binding signal (z-score),[21],-0.296
same,glycan array binding signal (z-score),Gal(a1-4)GlcNAc,-0.083
same,glycan array binding signal (z-score),Gal(b1-3)Gal,-0.397
same,glycan array binding signal (z-score),Gal(b1-3)Gal(b1-4)GlcNAc,-0.262
same,glycan array binding signal (z-score),[22],-0.309
same,glycan array binding signal (z-score),Gal(b1-3)GlcNAc(b1-2)Man,-0.288
same,glycan array binding signal (z-score),[23],-0.434
same,glycan array binding signal (z-score),[24],1.7
same,glycan array binding signal (z-score),[25],5.33
same,glycan array binding signal (z-score),Gal(b1-4)Glc6S,-0.057
same,glycan array binding signal (z-score),[26],0.044
same,glycan array binding signal (z-score),Gal(b1-4)GlcNAc(b1-2)Man,-0.48
same,glycan array binding signal (z-score),[27],-0.462
same,glycan array binding signal (z-score),[28],0.365
same,glycan array binding signal (z-score),[29],1.21
same,glycan array binding signal (z-score),Gal3S(b1-3)GalNAc,0.13
same,glycan array binding signal (z-score),Gal3S(b1-4)Glc,3.03
same,glycan array binding signal (z-score),[30],-0.386
same,glycan array binding signal (z-score),[31],3.73
same,glycan array binding signal (z-score),Gal4S(b1-4)GlcNAc,-0.154
same,glycan array binding signal (z-score),Gal6S(b1-4)GlcNAc,-0.215
